A selection: hits, their analogues and other compounds. The true share with any hit is near 2.2%.
MEKK3 PB1 HTS = modulators of MEKK3-MEK5 PB1 binding, primary screen, biochemical, wildtype MEKK3, multiplex bead flow cytometry, Alexa488-MEK5 | Mitogen-activated protein kinase kinase kinase 3 (Homo sapiens), Q99759 | bead-based flow cytometry, Alexa488-MEK5 binding to MEKK3; actives lie on both sides; 0 = blocked by unlabeled MEK5, 100 = vehicle | binding response (% of control), % at 10 µM | 290,000 compounds, 1.4% hits;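 active means binding response more than 3 SD above or below the average of its plate-row segment, actives on both sides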;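 further: Alexa488 bead fluorescence after subtracting the streptavidin-only scavenger bead signal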
Target sequence (Q99759 whole entry, looked up): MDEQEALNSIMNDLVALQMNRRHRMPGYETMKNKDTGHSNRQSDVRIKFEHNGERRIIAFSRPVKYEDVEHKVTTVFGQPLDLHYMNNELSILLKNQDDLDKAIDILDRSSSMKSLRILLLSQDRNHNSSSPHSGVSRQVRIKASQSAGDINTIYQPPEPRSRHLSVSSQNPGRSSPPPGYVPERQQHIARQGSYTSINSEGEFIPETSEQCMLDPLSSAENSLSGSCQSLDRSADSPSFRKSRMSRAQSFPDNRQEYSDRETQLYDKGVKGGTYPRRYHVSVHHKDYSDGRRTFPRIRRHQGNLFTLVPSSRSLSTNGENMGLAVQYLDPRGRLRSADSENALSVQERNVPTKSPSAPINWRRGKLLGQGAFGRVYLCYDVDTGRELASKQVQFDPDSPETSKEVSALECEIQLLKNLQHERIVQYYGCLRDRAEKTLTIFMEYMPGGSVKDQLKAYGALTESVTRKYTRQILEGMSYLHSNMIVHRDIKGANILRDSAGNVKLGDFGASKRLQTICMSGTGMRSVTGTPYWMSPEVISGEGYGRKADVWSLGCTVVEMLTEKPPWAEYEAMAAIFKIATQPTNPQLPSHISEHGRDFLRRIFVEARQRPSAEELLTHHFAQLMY
MEKK2wt PB1 HTS = modulators of MEK5 binding to wildtype MEKK2, primary screen, biochemical, multiplex bead flow cytometry, Alexa488-MEK5 | AID 1531, 2009 | 290,000 compounds, 1.1% hits | binding response (% of control), % at 10 µM | Alexa488-MEK5 binding to MEKK2 WT; actives lie on both sides | Mitogen-activated protein kinase kinase kinase 2 (Homo sapiens), Q9Y2U5; in the data active means binding response below about 67% or above about 130%
MEKK2 mut-MEK5 = MEK5 binding signal on mutant MEKK2 PB1, primary screen, biochemical, multiplex bead flow cytometry, Alexa488-MEK5 | 290,000 compounds, 0.35% hits | percent response, % at 10 µM | AID 1530, 2009 | Alexa488-MEK5 binding to MEKK2 mutant; in the data active means percent response above about 24%, passing the limit was not always enough
VLA-4 inh = inhibition in human VLA-4 binding assay, primary screen, VLA-4 allosteric modulator project, MLPCN library, flow cytometry, VLA-4 expressing cells; 330,000 compounds, 0.2% hits; Integrin alpha-4 (Homo sapiens), P13612; inhibition, % (about 7 µM as worked out from the volumes in the protocol); ligand binding flow cytometry; in the data active means inhibition above about 50%
MEKK2wt confirm = modulators of MEK5 binding to wildtype MEKK2, confirmation, biochemical, single concentration, multiplex bead flow cytometry; AID 1892, 2009; binding response (% of control), % at 10 µM; 5,900 compounds, 2.4% hits; Alexa488-MEK5 binding to MEKK2 WT; actives lie on both sides; shares compounds with MEKK3 PB1 HTS; in the data active means binding response below about 16% or above about 210%; inactive means in between
MEKK2mut-MEK5 = mutant MEKK2 PB1-MEK5 binding signal retest – biochemical, single concentration, multiplex bead flow cytometry, confirmation. shares compounds with MEKK3 PB1 HTS. Alexa488-MEK5 binding to MEKK2 mutant. percent response, % at 10 µM. 5,900 compounds, 2% hits; in the data active means percent response mostly above about 71%, no sharp cut-off; inactive means mostly below about 38%;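 further: higher means compound restores mutant binding toward wildtype level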
MEKK3-MEK5 inh = MEKK3 wild-type PB1 binding to MEK5, inhibitors, confirmation, biochemical, bead multiplex flow cytometry, single concentration, wildtype; shares compounds with MEKK3 PB1 HTS; Alexa488-MEK5 binding to MEKK3; active compounds read low; binding response (% of control), % at 10 µM; 5,900 compounds, 1.8% hits; AID 1894, 2009;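 active means binding response below 72% of control, or above a set upper limit, though filed actives all read lower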;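 further: 100% = DMSO only wells and 0% = binding blocked by excess unlabeled MEK5; lower values mean stronger disruption of MEK5 binding to MEKK3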
An asterisk follows results filed as active; . = not tested or not shown; [ ] = dose if it differs, or a comment.

SMILES | MEKK3 PB1 HTS | MEKK2wt PB1 HTS | MEKK2 mut-MEK5 | VLA-4 inh | MEKK2wt confirm | MEKK2mut-MEK5 | MEKK3-MEK5 inh
Cc1nn(CCO)c2c1C(=O)CCC2 | 128* | 116 | 12 | -1 | 106 | 3 | 105
CC1(C)CC2(CCCN(C(=S)Nc3ccccc3)C2)CCO1 (centres undefined) | 128* | 121 | 24 | 5 | 103 | -5 | 104
CC(C)(C)c1ccc(C(=O)OCC(=O)Nc2sc3c(c2C#N)CCC3)cc1 | 132* | 106 | 1 | -5 | 76 | -19 | 74
C#CCOCCOCCOCCNc1nc(N2CCN(C(=O)[C@H](CCCCN)n3cc([C@@H](N)C(C)CC)nn3)CC2)nc(N2CCN(C(=O)[C@H](Cc3cc4ccccc4[nH]3)n3cc([C@@H](N)CC(C)C)nn3)CC2)n1 (some centres undefined) | 111 | 237* | 93* | 9 | 137 | 21 | 102
C=CCN1C(=O)/C(=C2/Sc3ccc(OC)cc3N2C)SC1=NCc1ccccc1 | 96 | 101 | 0 | 10 | . | . | .
Cc1cc(Cl)ccc1NC(=O)CN(C)C1=NS(=O)(=O)c2ccccc21 | . | . | . | 1 | . | . | .
CN1C(=O)C(=O)/C(=C(/O)c2ccc(Br)cc2)C1c1ccc(F)cc1 (centres undefined) | 100 | 98 | 9 | -8 | . | . | .
OC1CCCN(Cc2ccc3ccc4cccc5ccc2c3c45)C1 (centres undefined) | 109 | 140* | 17 | 5 | 119 | 8 | 102
CCCn1nc2cc(C(=O)NCCc3ccc(C)cc3)ccc2c1OCC | 97 | 96 | -4 | 2 | . | . | .
Cc1ccc(C(C(=O)NC2CCCC2)N(C(=O)CNC(=O)c2cccs2)c2cccnc2)o1 (centres undefined) | 71*[inhibitor] | 106 | 4 | 0 | 102 | 2 | 104
CCCCNC(=S)NNC(=O)c1ccoc1C | 105 | 108 | 4 | 8 | . | . | .
COc1ccccc1CCNC(=O)C1CCC(=O)N(C2CCCCCC2)C1 (centres undefined) | 100 | 98 | 1 | 10 | . | . | .
CN(C)c1ccc(/C=C2/C=C(c3ccc4c(c3)CCCC4)OC2=O)cc1 | 73*[inhibitor] | 68 | -8 | -146 | 81 | -1 | 83
S=C(NCCN1CCOCC1)Nc1ccc(Nc2ccccc2)cc1 | 103 | 106 | 2 | -2 | . | . | .
COc1ccc2nc(C)cc(N/N=C/c3ccc(F)cc3)c2c1 | 69*[inhibitor] | 160* | 59* | 20 | 211* | 61 | 89
C=CCOc1c2ccc(C(=O)NCCc3ccc(C)cc3)cc2nn1C | 126* | 123 | 14 | -4 | 68 | -14 | 93
O=C(NNC(=S)Nc1cccc(C(F)(F)F)c1)c1ccc(Cl)cc1Cl | 162* | 116 | 3 | 14 | 101 | -2 | 102
CC(C)CC(=O)NC(=S)Nc1nc(-c2ccccc2)cs1 | 108 | 104 | -2 | -15 | . | . | .
N=C1/C(=C/c2cccn2Cc2ccc(Cl)cc2)C(=O)N=C2SC=CN12 | 129* | 107 | -1 | 1 | 112 | 5 | 109
CCc1ccc2nc(N(CCCN(C)C)C(=O)c3ccc(S(=O)(=O)N(C)C4CCCCC4)cc3)sc2c1 | 114 | 210* | 51* | -10 | 194 | 58 | 107
CN(C)Cc1c(O)ccc2[nH]cnc12 | 80 | 89 | -11 | -1 | . | . | .
Cn1cc(CCCC(=O)NCc2ccccc2)c2ccccc21 | 103 | 104 | 3 | 16 | . | . | .
COc1cccc(CNc2ccccn2)c1O | 97 | 100 | 2 | -4 | . | . | .
Cc1nc(CCN2C(=O)c3ccccc3C2=O)n[nH]1 | 98 | 100 | 1 | -19 | . | . | .
NC(=NCCCCCCN=C(N)/N=C(\N)Nc1ccc(Cl)cc1)/N=C(\N)Nc1ccc(Cl)cc1 | 113 | 345* | 96* | 43 | 268* | 121* | 113
SMILES | MEKK3 PB1 HTS | MEKK2wt PB1 HTS | MEKK2 mut-MEK5 | VLA-4 inh | MEKK2wt confirm | MEKK2mut-MEK5 | MEKK3-MEK5 inh
Cc1cc(Nc2cccc(F)c2)nc(NCc2ccccc2)n1 | 107 | 142* | 41 | 1 | 169 | 37 | 107
COc1ccccc1CCNC(=O)CSc1ccc(-c2cccs2)nn1 | 61*[inhibitor] | 99 | 8 | 7 | 100 | -1 | 105
COc1cc(NS(=O)(=O)c2ccc3c(c2)C(C)(C)C(=O)N3C)cc(OC)c1 | 102 | 102 | -1 | -73 | . | . | .
COc1ccc(SC[C@H](Cc2ccccc2)N2CCN(C)CCC2=O)cc1 | 120 | 143* | 4 | 30 | 117 | 20 | 107
C#CCOCCOCCOCCNc1nc(N2CCN(C(=O)[C@H](CCCCN)n3cc([C@@H](N)CO)nn3)CC2)nc(N2CCN(C(=O)[C@H](Cc3cc4ccccc4[nH]3)n3cc([C@@H](N)CO)nn3)CC2)n1 | 107 | 139* | 1 | 29 | 114 | 8 | 102
Cc1[nH]c2ccccc2c1/C=N/n1cnnc1 | 98 | 98 | -1 | -2 | . | . | .
O=C(Nc1nn[nH]n1)c1cc(-c2ccc(Cl)c(Cl)c2Cl)nc2ccccc12 | 104 | 139* | 12 | -2 | 86 | -9 | 89
N=c1oc2ccccc2cc1-c1nc(-c2ccc(Cl)cc2)cs1 | 128* | 97 | -2 | -107 | 91 | -9 | 98
CCOC(=O)c1sc(N)c(C#N)c1CSc1nnc(C2CCCCC2)n1N | 0.0*[inhibitor] | -1.0*[inhibitor] | -20 | 13 | 98 | 2 | 103
CCOC(=O)C1=NN(C(C)=O)C2(CC(=O)N(c3cccc(C)c3)C2=O)C1 (centres undefined) | 139* | 104 | 0 | 25 | 105 | -3 | 103
CC(=O)Nc1sc(N/N=C\c2ccc(O)cc2)nc1-c1cccs1 | 105 | 98 | 3 | 8 | . | . | .
CCOC(=O)c1ccc(Nc2nc(N)c3cc(OC)c(OC)cc3n2)cc1 | 113 | 141* | 30* | -6 | 169 | 37 | 106
CC(C)Cc1ccc(/C=C/C(=O)N2CCOCC2)cc1 | 101 | 98 | 0 | 10 | . | . | .
Cc1ccc(C)c(NC(=S)NNC(=O)c2sccc2C)c1 | 78 | 82 | -9 | 5 | . | . | .
CCN1CCN(c2ccc(S(=O)(=O)N3CCCCC3)cc2NC(=O)COc2ccc(F)cc2Cl)CC1 | 102 | 139* | 21 | -3 | 131 | 18 | 103
CC(=O)CN1Cc2ccccc2/C1=N\C(=O)Nc1ccccc1 | 77*[inhibitor] | 86 | -9 | -12 | 101 | -6 | 101

Screens deposited in PubChem by NMMLSC.
